HCV inhibitor: blocks hepatitis C virus. Huh7.5.1 HCVcc-Cre infection, luciferase reporter, 44 h. Potency, µM (top dose mostly 41.8 µM), inactives show at the highest dose activity change, negative = inhibition, usual class: inhibitors. 3.4% of 340,000 active. AID 651820; further: potency means the concentration at half of the fitted maximal effect; on the % scale 0 is the no-effect control and ±100 the full control effect
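A cell-based infection assay in which seeded cells (1,000 per well) receive test compound after 4 h, are inoculated with HCVcc-Cre at approximately 0.5 moi, and are incubated 44 h before luminescence detection.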
Shiga inhibitor: Shiga toxin inhibition; Vero cells, Shiga toxin protein synthesis inhibition reporter; 9.2% of 290,000 active; inhibition, % at 38.7 µM; in the data active means inhibition mostly above about 28%, no sharp cut-off; inactive means mostly below about 43%; further: 0% is about no effect
Pf growth 96h: P. falciparum growth inhibition at 96 hour, primary screen for plastid delayed-death inhibitors. P. falciparum luciferase reporter growth, 96 h. Potency, µM (titrated, usually from 28.7 µM), for inactives: at the highest dose activity change, negative = inhibition, most hits filed as inhibitors. 6.9% of 320,000 active; further: potency means the concentration at half of the fitted maximal effect; on the % scale 0 is the no-effect control and ±100 the full control effect
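Two parasite generations (96 h, 37 C, 5% CO2) of compound exposure in infected erythrocytes (0.05% parasitemia, 2% hematocrit). Luciferase-reporter P. falciparum; decreased luminescence indicates inhibited growth, aimed at apicoplast-acting delayed death.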
Pf growth 48h: P. falciparum growth inhibition at 48 hours (one generation) | P. falciparum luciferase growth in erythrocytes, 48 h | 5.9% of 310,000 active | Potency, µM (doses to about 28.7 µM), without a hit: at the highest dose activity change, negative = inhibition, most hits filed as inhibitors; further: potency means the concentration at half of the fitted maximal effect; on the % scale 0 is the no-effect control and ±100 the full control effect
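Erythrocytes infected with P. falciparum carrying an integrated firefly luciferase reporter (2% hematocrit, 0.1% parasitemia final) were exposed to compounds in RPMI 1640 with 0.5% Albumax at 37 C, 5% CO2. Growth inhibition was scored as reduced luminescence.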
AMA1 RON2 block: AMA1-RON2 (P. falciparum) interaction inhibition. AlphaScreen AMA1-biotinylated RON2 peptide binding. Potency, µM (titrated, usually from 58.2 µM), for inactives: at the top dose activity change, negative = inhibition, usual class: inhibitors. 0.2% of 360,000 active. AID 720542;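 further: potency means the concentration at half of the fitted maximal effect; 0% = vehicle wells and -100% = peptide control; nearly all actives have a fitted effect of over 45% in size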
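AMA1 (3D7) with his tag at 25 nM final met compounds first, then biotinylated RON2 peptide at 25 nM; detection used donor plus acceptor beads, 10 µg/mL apiece, read by AlphaScreen after 30 min at room temperature.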
Cycloheximide cs: counter-screen hit for Shiga toxin inhibitors, cycloheximide. cell reporter, cycloheximide protein synthesis inhibition counterscreen. max response, %. 12% of 300,000 active; in the data active means max response mostly above about 13%, no sharp cut-off; inactive means mostly below about 14%; further: read at 38.3 µM for the half of the compounds with a filed dose; 0% is about no effect
An asterisk follows results filed as active; i = inactive; ? = inconclusive; / = no result shown; [ ] = dose if it differs, or a comment. Hits are enriched below; roughly 21% of the tested compounds scored in any of these assays. Unless noted, the call rests on the fitted dose curve; in most records, active means well fitted curve in the direction sought with a large enough effect; inconclusive means small, poorly fitted or top-dose-only effect, or another doubt; inactive means no such curve, though single readings can be large; an effect the other way counts as inactive or inconclusive.

SMILES	HCV inhibitor	Shiga inhibitor	Pf growth 96h	Pf growth 48h	AMA1 RON2 block	Cycloheximide cs
O=C(N/N=C/c1ccccn1)c1ccc(NC(=O)c2cccc([N+](=O)[O-])c2)cc1	?	8.7	?	-27.6%	75.4%	0.5
CC(O)CNc1nc2c(c(=O)n(C)c(=O)n2C)n1CCc1ccccc1 (centres undefined)	28.2µM*	-0.1	12.7%	11.3%	-1.1%	-2.7
COc1ccc(/C=C(\CC(=O)O)c2nc3ccccc3s2)cc1O	-17.3%	71.9*	-0.5%	63.3%	5.1%	25.8
Nn1c(C2COc3ccccc3O2)n[nH]c1=S (centres undefined)	11.3%	12.3	?	?	75.9%	9.3
CC(=O)Nc1ccc(SCC(=O)c2cc(C)n(-c3ccccc3)c2C)cc1	-1.3%	86.5	81.4%	117.7%	-1.5%	45.2*
COCCCC1CCN(C(=O)C2CCC(=O)N(Cc3cccc(F)c3)C2)CC1 (centres undefined)	18.3%	-3.1	?	?	19.4%	10.1
CCNc1nc(NC(C)(C)C)nc(SC(C(C)=O)C(C)=O)n1	-8.0%	7.9	/	-10.2%	86.3%	-2.7
C/C(=N\NC(=O)C1COc2ccccc2O1)c1ccc(C)o1 (centres undefined)	2.9%	-9.1	-28.0%	/	64.8%	-3.9
COc1ccc(C(c2nnnn2CC2CCCO2)N2CCN(c3cccc(C)c3C)CC2)cc1 (centres undefined)	-0.5%	3.5	2.9%	9.28µM*	-1.5%	-5.0
CCn1c(O)c(C=Nc2ccccc2)sc1=S	-0.4%	85.1*	-68.7%[1.15 µM]	i	-6.1%	38.3*
Cc1cc(NC(=O)CS(=O)(=O)c2ccc(Cl)cc2)no1	14.4%	-2.9	27.5%	7.4%	6.4%	7.9
Cc1oc2c(CN3CCCCC3C)c(O)ccc2c(=O)c1-c1ccc(Br)cc1 (centres undefined)	-20.1%	13.3	13.1µM*	13.1µM*	-3.5%	-1.7
c1ccc(CSc2nnnn2-c2ccc3c(c2)OCCO3)nc1	-2.8%	42.9	8.5%	25.8%	0.0%	21.4*
COc1ccccc1NS(=O)(=O)c1cccc(NC(=O)CCNC(=O)c2ccccc2OC)c1	?	/	11.7µM*	9.28µM*	4.4%	/
O=C(CN(c1cccc([N+](=O)[O-])c1)S(=O)(=O)c1ccccc1)N1CCCCC1	4.6%	-6.7	-24.9%	22.4%	-8.8%	-2.5
c1ccc(-c2cc(N3CCOCC3)nc(-c3ccccc3)n2)cc1	-16.0%	-10.6	0.0%	6.7%	?	3.2
COc1ccc(C(=O)NCCN2CCCC2)cc1[N+](=O)[O-]	2.9%	-40.7	2.62µM*	?	2.0%	-1.8
CC1(c2ccc(NC(=O)c3ccccc3F)cc2)CC1(Cl)Cl (centres undefined)	9.7%	/	9.5%	91.6%	15.5%	34.9*
COc1ccnc(CS(=O)c2nc3ccc(OC(F)F)cc3[nH]2)c1OC (centres undefined)	/	/	-8.7%	-7.3%	/	/
CCCNC(=O)c1cc(S(=O)(=O)N2CCc3ccccc32)cn1C	8.91µM*	10.0	9.8%	8.9%	0.0%	0.7
CCOC(=O)[C@@H]1[C@H]2COc3ccccc3[C@@H]2N2C(=O)N(c3cccc(C)c3)C(=O)[C@]12C	-10.7%	-2.9	?	-21.0%	-8.4%	0.2
C#CCOCCOCCOCCNc1nc(N2CCN(C(=O)CCCCCCCCCCNC(=O)[C@H](CCCCN)n3cc(C)nn3)CC2)nc(N2CCN(C(=O)CCCCCCCCCCNC(=O)[C@@H]([C@H](C)CC)n3cc(CCCCCN)nn3)CC2)n1	22.4µM*	/	4.15µM*	3.29µM*	/	/
CCC(=O)Nc1cc(=O)[nH]c2ncnn12	10.7%	-3.2	0.0%	31.4%	6.5%	-4.4
Cc1ccc(CN(CC(O)COc2cccc3[nH]cc(C)c23)C(C)(C)C)cc1 (centres undefined)	?	-4.3	10.4µM*	10.4µM*	?	-4.7
Cc1ccc(S(=O)(=O)N(C)C[C@@H]2OCc3cnnn3CCCC(=O)N([C@@H](C)CO)C[C@H]2C)cc1	/	/	/	/	10.2%	/
SMILES	HCV inhibitor	Shiga inhibitor	Pf growth 96h	Pf growth 48h	AMA1 RON2 block	Cycloheximide cs
O=C(CSc1nnc(-c2cccc(F)c2)o1)N1CCCC1	12.1%	35.6	89.4%	79.8%	14.7%	23.2*
c1ccc(C[n+]2ccc3ccccc3c2)cc1	?	/	/	/	-6.0%	/
CCOC(=O)c1cnc2cc3c(cn2c1=O)CCCC3	-27.9%	55.2*	?	176.1%	0.0%	28.4*
COC(=O)C(Cc1ccccc1)OS(N)(=O)=O (centres undefined)	29.7%	1.7	-20.2%	77.8%	28.3%	0.6
O=C(/C=C/c1ccccc1O)c1ccco1	21.3%	60.6*	13.3%	0.0%	6.5%	30.3*
Cc1cccc(C)c1-n1c(SCC(=O)N2CC(=O)Nc3ccccc32)nc2ccccc2c1=O	?	-4.6	-101.1%	13.1µM*	-10.0%	-5.1
CCOc1ccc(CNC(=O)c2ccccc2NC(=O)C2=CSCCO2)cc1	-17.2%	-12.4	-4.7%	?	-1.4%	1.0
Cc1nnsc1S(=O)c1ccc(Cl)cc1 (centres undefined)	?	-5.7	1.65µM*	/	13.8%	-2.2
CNC[C@@H]1Oc2ccc(NC(=O)Nc3cccc4ccccc34)cc2C(=O)N([C@@H](C)CO)C[C@@H]1C	2.9%	/	/	/	/	/
CCOC(=O)C1CCCN(C2=C(NS(=O)(=O)c3ccc(Br)cc3)C(=O)c3ccccc3C2=O)C1 (centres undefined)	?	10.0	2.94µM*	5.22µM*	12.6µM*	14.1
COc1nc(C)ccc1-c1noc(-c2cccnc2)n1	-5.4%	/	0.0%	0.0%	-3.6%	19.3*
Cc1cccc(C)c1NC(=S)Nc1ccc(Cl)c(Cl)c1	3.9%	16.3	-20.7%	?	17.3%	1.7
O=C(c1cc(COc2ccc(F)cc2Cl)on1)N1CCc2sccc2C1	12.8%	43.1*	43.6%	-12.2%	11.4%	26.4*
COC(=O)c1ccc(COc2ccccc2/C=C(\C#N)C(=O)Nc2c(C)cccc2C)cc1	?	26.1	13.1µM*	?	5.5%	-2.6
COc1cccc(C(c2nnnn2CS(=O)(=O)c2ccc(C)cc2)N2CCN(C)CC2)c1OC (centres undefined)	10.2%	-9.8	34.2%	?	-11.5%	-8.9
Cc1ccc(C(=O)Nc2ccccc2C(=O)NC(C(=O)O)C(C)C)cc1 (centres undefined)	-2.8%	48.3*	?	11.7µM*	-7.1%	20.6
COCCN(C(=O)COC(=O)c1cc2ccccc2cc1OC)c1c(N)n(Cc2ccccc2)c(=O)[nH]c1=O	?	/	?	?	11.1%	/
CS(=O)(=O)N(CC(=O)N1CCC(C(N)=O)CC1)c1cc(C(F)(F)F)ccc1Cl	1.8%	-0.5	14.1%	23.4%	5.8%	-2.2
COC(=O)c1sccc1NC(=O)Nc1cccc(F)c1	-21.5%	51.1	34.6%	14.0%	?	9.4*
CN(c1ccc(OCC(=O)Nc2nc3ccccc3s2)cc1)S(=O)(=O)c1ccccc1	?	-7.9	5.22µM*	?	5.6%	-2.8

Assay outcomes (PubChem)
